Compounds without any hit were thinned out: in the full panel of roughly 83,000, 20% have a hit.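 Single-dose data. Exposure time 48 hours. Values below 10 considered active.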 A number with no mark means an inactive call. Calls of active or inactive are those of the source.

The values that follow come from PubChem BioAssay (NCI).

Among the test systems are SK-MEL-2 melanoma; EKVX NSCLC; SN12C renal; UO-31 renal; TK-10 renal; ACHN renal; A498 renal; CCRF-CEM leukemia; MOLT-4 leukemia.
Common to all, as to assay: NCI-60 one-dose screen, 48 h (100 = growth as untreated, 0 = no growth, -100 = all killed)
Holding throughout (settings): 10 µM unless noted

Take `O=C(N/N=C/c1ccc(Cl)cc1)c1ccc(OCc2nc3ccc(Cl)cc3[nH]2)cc1`: the growth was 47.7% in the experiment on SK-MEL-2 melanoma; 32.1% in the experiment with EKVX NSCLC; 30.4% in the experiment on SN12C renal; 11.1% in the experiment on UO-31 renal; 12.4% with TK-10 renal; 28.6% in the experiment with ACHN renal. Further, the growth is 129% in the experiment on A498 renal, 66.7% in the experiment on CCRF-CEM leukemia and 15% in the experiment with MOLT-4 leukemia.
As to `COc1ccc(N=Nc2c(N)nn3c(-c4cc5ccccc5oc4=O)ccnc23)cc1`, the growth is 39.3% in the experiment on SK-MEL-2 melanoma; 44.1% in the experiment with EKVX NSCLC; 24.1% in the experiment with SN12C renal; 40.7% in the experiment with UO-31 renal; 77.7% in the experiment on TK-10 renal; 3.84% (active) with ACHN renal. Also, the growth in the experiment with A498 renal is 138%; in the experiment on CCRF-CEM leukemia, 96.3%; in the experiment with MOLT-4 leukemia, 104%.
With `Cc1nc2sccn2c1-c1nnc(SCC(C)C)o1`, the growth in the experiment on SK-MEL-2 melanoma was 92.1%; in the experiment with EKVX NSCLC, 74.5%; in the experiment on SN12C renal it was 88.4%; in the experiment on UO-31 renal, 67.7%; in the experiment with TK-10 renal, 127%; in the experiment with ACHN renal, 87.8%. For the same compound, the figures for the growth with A498 renal, with CCRF-CEM leukemia and in the experiment on MOLT-4 leukemia were 98.5%, 51.6% and 84.1%, respectively.
Take `COc1ccc2[nH]c(O)c(N=NC(=O)c3ccc4nc(-c5ccc(Cl)cc5)[nH]c4c3)c2c1`: the growth was 109% with SK-MEL-2 melanoma; 90.1% in the experiment with EKVX NSCLC; 70.7% in the experiment on SN12C renal; 95.6% in the experiment with UO-31 renal; 111% in the experiment on TK-10 renal; 104% in the experiment on ACHN renal. The growth is 166% with A498 renal, 25.7% in the experiment with CCRF-CEM leukemia and 15.7% in the experiment on MOLT-4 leukemia.
Take `O=C1Nc2ccccc2/C1=C\c1ccc(OCC(=O)c2ccc(Br)cc2)cc1`: the growth in the experiment with SK-MEL-2 melanoma was 72.4%; in the experiment on EKVX NSCLC it was 65.6%; in the experiment on SN12C renal, 62.7%; in the experiment with UO-31 renal it was 48.5%; with TK-10 renal, 94.9%; with ACHN renal, 70%. For the same compound, the growth in the experiment with A498 renal was 100%; in the experiment on CCRF-CEM leukemia, 58.2%; in the experiment on MOLT-4 leukemia, 8.54% (active).
In the case of `O=C(Cn1c(-c2ccccc2)nc2ccccc21)N=Nc1c(O)[nH]c2ccc(Br)cc12`, the growth in the experiment on SK-MEL-2 melanoma is -8.9% (active); in the experiment on EKVX NSCLC it was -23.3% (active); in the experiment with SN12C renal it was 1.91% (active); in the experiment on UO-31 renal, -47.5% (active); in the experiment on TK-10 renal, -17.5% (active); in the experiment on ACHN renal, -80% (active). In addition, the growth is -38.1% (active) in the experiment with A498 renal, 32.5% in the experiment on CCRF-CEM leukemia and 20.8% with MOLT-4 leukemia.
`COc1ccccc1NC(=O)c1ccc(NC(=O)CCl)s1`: the growth was 37.1% with SK-MEL-2 melanoma; 59.7% in the experiment with EKVX NSCLC; -52.8% (active) in the experiment on SN12C renal; -20.5% (active) in the experiment with UO-31 renal; -6.19% (active) in the experiment with TK-10 renal; 10.2% in the experiment on ACHN renal. The values for the growth in the experiment with A498 renal, with CCRF-CEM leukemia and in the experiment with MOLT-4 leukemia were 73.1%, -18.9% (active) and -19.5% (active), respectively.
`COc1ccc(C2=Nc3c(N)nc(N)nc3NC(c3ccc(Oc4nc(Nc5ccc(F)cc5)nc(N(C)C)n4)c(OC)c3)C2)cc1` (stereo not given): the growth in the experiment with SK-MEL-2 melanoma is 92.4%; in the experiment with EKVX NSCLC it was 67.2%; in the experiment with SN12C renal, 90.2%; with UO-31 renal, 52.5%; in the experiment with TK-10 renal it was 86.4%; in the experiment on ACHN renal it was 99%. In addition, the growth is 68.9% with A498 renal and 50.1% in the experiment on CCRF-CEM leukemia.
Consider `COc1ccc(NC2=C(I)C(=O)C(C)=C(C)C2=O)cc1`, for which the growth in the experiment with SK-MEL-2 melanoma was 56.9%; with EKVX NSCLC, 25%; in the experiment with SN12C renal, 17%; with UO-31 renal it was 46.1%; with TK-10 renal, 155%; with ACHN renal, 30.4%. The growth was 113% in the experiment on A498 renal, -11.1% (active) with CCRF-CEM leukemia and -6.32% (active) in the experiment with MOLT-4 leukemia.
Consider `CN1CCc2c(sc3ncnc(N/N=C/c4cccc(Cl)c4Cl)c23)C1`, for which the growth in the experiment on SK-MEL-2 melanoma was 104%; in the experiment with EKVX NSCLC it was 67.4%; with SN12C renal, 10.3%; with UO-31 renal, 42.6%; with TK-10 renal, 72.7%; in the experiment with ACHN renal it was -39.1% (active). Also, the growth with A498 renal is 114%; with CCRF-CEM leukemia it was 4.9% (active); with MOLT-4 leukemia, 6.34% (active).
As to `CN1C(=O)C2(C(C#N)=C(c3ccc(Cl)cc3)Nc3c2c(-c2ccccc2)nn3-c2ccccc2)c2ccccc21` (stereo not given), the growth with SK-MEL-2 melanoma was 89.8%; in the experiment on EKVX NSCLC, 80.7%; with SN12C renal, 86.3%; in the experiment with UO-31 renal, 71.7%; with TK-10 renal it was 103%; in the experiment on ACHN renal, 89.5%. The growth with A498 renal is 144%; with CCRF-CEM leukemia, 75.6%; in the experiment on MOLT-4 leukemia it was 64.4%.
In the case of `COC(=O)c1cc(C(=O)C(C)(C)C)n2c3ccccc3c3ccccc3c12`, the growth with SK-MEL-2 melanoma was 93.3%; in the experiment on EKVX NSCLC, 101%; with SN12C renal, 95.5%; in the experiment on UO-31 renal, 84.7%; in the experiment with TK-10 renal, 121%; with ACHN renal, 89.7%. Further, the growth was 156% in the experiment with A498 renal, 75.8% in the experiment with CCRF-CEM leukemia and 67.1% in the experiment on MOLT-4 leukemia.
Turning to `CC1=C(C)C(=O)C(N2CCSCC2)=CC1=O`, the growth is 94.6% with SK-MEL-2 melanoma; 92.6% in the experiment with EKVX NSCLC; 100% with SN12C renal; 76.2% with UO-31 renal; 130% in the experiment on TK-10 renal; 96.6% with ACHN renal. The growth with A498 renal was 98.2%; with CCRF-CEM leukemia, 81%; in the experiment on MOLT-4 leukemia, 86.3%.
On to `CC[C@]12C=CCN3CC[C@]4(C(=C(C(=O)OC)C1)Nc1cc(OC)c([C@@H]5[C@H]6O[C@H]6[C@@]6(CC)CC(C(=O)OC)=C7Nc8cc(OC)ccc8[C@@]78CCN5[C@@H]68)cc14)[C@@H]32`, for which the growth in the experiment with SK-MEL-2 melanoma was 83.1%; with EKVX NSCLC it was 51.7%; with SN12C renal, 50%; in the experiment on UO-31 renal it was 69.5%; with TK-10 renal, 72.5%; with ACHN renal, 44%. Besides, the growth with A498 renal was 141%; with CCRF-CEM leukemia, 30.8%; in the experiment on MOLT-4 leukemia, 18.4%.
